Each structure is given as a SMILES string. Inconclusive results are not listed. The source made the active and inactive calls. The call rests on the fitted dose curve; in most records, active means well fitted activation curve with a large enough effect; inconclusive means small, poorly fitted or top-dose-only effect; inactive means no such curve, though single readings can be large or run the other way.

The target of this assay is Cellular tumor antigen p53 (Homo sapiens) (UniProt P04637). The experiment in a line: Primary qHTS for small molecule compounds that upregulate eGFP-tagged delta133p53alpha (in N-terminal) cells. (AID 2060322).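 Further: series mostly up to about 56 µM; 0% = DMSO vehicle and 100% = reference activator; nearly all actives have a fitted effect of over 75% in size.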 The following applies: NCI-H358 eGFP-delta133p53alpha fluorescence, 24 h; activation: hits give high values. The gist of the method: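 NCI-H358 cells pre-induced 24 h with 10 ng/ml doxycycline to express N-terminal eGFP-delta133p53alpha, then dosed 24 h at 37C without doxycycline; fixed, Hoechst-stained, GFP intensity by laser scanning cytometry, normalized to DMSO (0%) and 57.5 uM 5-azacytidine (100%).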
Chain of Cellular tumor antigen p53 (Homo sapiens) (P04637 whole entry, looked up): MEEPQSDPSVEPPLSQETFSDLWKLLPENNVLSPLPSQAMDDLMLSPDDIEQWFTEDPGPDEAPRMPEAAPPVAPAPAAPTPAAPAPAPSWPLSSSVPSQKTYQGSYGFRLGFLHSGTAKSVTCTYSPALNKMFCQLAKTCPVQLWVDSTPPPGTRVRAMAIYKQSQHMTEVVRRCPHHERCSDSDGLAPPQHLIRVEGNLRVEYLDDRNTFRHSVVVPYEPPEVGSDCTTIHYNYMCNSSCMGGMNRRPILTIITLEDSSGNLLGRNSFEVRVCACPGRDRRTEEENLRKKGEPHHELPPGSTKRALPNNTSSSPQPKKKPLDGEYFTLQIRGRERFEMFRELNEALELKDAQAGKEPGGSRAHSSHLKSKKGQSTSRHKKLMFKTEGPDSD
For the molecule `COc1cc2c(cc1O)C1(Cc3ccc4c(c3C1O)OCO4)[N+](C)([O-])CC2` (stereo unspecified), the activation was -8.04% (inactive). The figure for `O=C(O[C@H]1[C@H](Oc2ccc(O)cc2CO)O[C@H](CO)[C@@H](O)[C@@H]1O)c1ccccc1` is -10.7% (inactive); for `COc1cc(/C=C/CO[C@@H]2O[C@H](CO)[C@@H](O)[C@H](O)[C@H]2O)cc(OC)c1O[C@@H]1O[C@H](CO)[C@@H](O)[C@H](O)[C@H]1O` it is 0.893% (inactive). On to `O=C(OC[C@H]1O[C@@H](Oc2ccccc2COC(=O)C2(O)C=CCCC2O)[C@H](O)[C@@H](O)[C@@H]1O)c1ccccc1` (stereo partly specified), for which the activation is -15.3% (inactive). The figure for `CC(C)n1nc(C#Cc2ccccc2)c2c(N)ncnc21` is 25% (inactive).

Turning to `CC1(C)C=Cc2c(ccc3c2[N+]([O-])=C2C3(O)CC34NC(=O)C5(CCCN5C3=O)CC4C2(C)C)O1` (stereo unspecified), the activation was 6.25% (inactive).

For the molecule `COc1cc(C[C@@]2(O)CO[C@@H](c3ccc(O[C@@H]4O[C@H](CO)[C@@H](O)[C@H](O)[C@H]4O)c(OC)c3)[C@H]2CO)ccc1O`, the activation was -17% (inactive).

As to `Cn1c(N2CCCCS2(=O)=O)nc(C(=O)NCc2ccc(F)cc2)c(O)c1=O`, the activation is 0.955% (inactive). The figure for `CC1(C)OC(=O)CC(O)C2(C)C1CC(=O)C1(C)C2C(O)CC2(C)C(c3ccoc3)OC(=O)C3OC321` (stereo unspecified) is -23.7% (inactive); for `CC(C)c1ccc2c(c1)CCC1[C@](C)(C(=O)O)CCC[C@]21C` (stereo partly specified) it is 9.82% (inactive).

`CC1CCC2(O1)C(C)(C)CC(O[C@@H]1O[C@H](CO[C@@H]3OC[C@](O)(CO)[C@H]3O)[C@@H](O)[C@H](O)[C@H]1O)CC2(C)O` (stereo partly specified): the activation was 1.79% (inactive).

The values are drawn from PubChem BioAssay (NCATS).
